# Results from PubChem BioAssay (NCATS).
# Activity calls are given as the source filed them. The call rests on the fitted dose curve; in most records, active means well fitted inhibition curve with a large enough effect; inconclusive means small, poorly fitted or top-dose-only effect; inactive means no such curve, though single readings can be large or run the other way.
# Test: qHTS assay for measurement of the activity of small molecule inhibitors on Zika virus induced Caspase-3 activity in human astrocytoma cells (AID 1224859);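 further: plate controls were ZIKV-infected untreated cells for no effect and uninfected cells for full effect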
# Conditions: SNB-19 ZIKV-induced caspase-3/7, luminescence, 6 h; series mostly up to 45.7 µM; activity change, negative = inhibition: at the top concentration
# Procedure, shortened: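 Inhibition of Zika-induced caspase-3/7 activity: SNB-19 cells, 1 h compound pretreatment, ZIKV 2 FFU/cell for 6 h at 37 C, Caspase-Glo luminescence read-out.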
row,SMILES,"activity change, negative = inhibition"
1,CCCCCCCCCCCCCCCCCCOC[C@H](COP(=O)([O-])OCC[N+](C)(C)C)OC,182% (inactive)
2,O=c1[nH]c2cc(Cl)ccc2c(O)c1-c1ccc(Oc2ccccc2)cc1,6.16% (inactive)
3,COc1ccccc1N1CCN(CCN(C(=O)c2ccc(F)cc2)c2ccccn2)CC1,4.18% (inactive)
4,CCCC(=O)NCCc1c2n(c3ccc(OC)cc13)CCCc1ccccc1-2,2.54% (inactive)
5,CC[C@@H]1Cc2cc(O)ccc2C2=C1c1ccc(O)cc1C[C@H]2CC,5.11% (inactive)
6,N[C@H]1CONC1=O,-3.31% (inactive)
7,C=C1C(=O)O[C@@H]2[C@H]3O[C@]3(C)CCC=C(C)CC[C@@H]12,170% (inactive)
8,N#Cc1cc2nc(O)c(O)nc2cc1[N+](=O)[O-],-1.37% (inactive)
9,CCCOC(=O)c1c(-c2ccccc2)nc(CC)c(C(=O)SCC)c1CCC,-10.5% (inactive)
10,Nc1ncnc2c1nc(Sc1ccc(Cl)cc1)n2[C@H]1OC2COP(=O)(O)O[C@@H]2C1O (stereo partly specified),17.3% (inactive)
11,NCC(O)c1ccc(O)c(O)c1 (stereo unspecified),0.659% (inactive)
12,NC1CONC1=O (stereo unspecified),1.82% (inactive)
13,Oc1ccc(/C=C/c2ccc(/C=C/c3ccc(O)cc3)c(Br)c2)cc1,-0.761% (inactive)
14,COc1ccc(C(=O)NCc2cccnc2)cc1C(=O)NCc1cccnc1,2.42% (inactive)
15,NC1C=CC=C(C(=O)O)C1 (stereo unspecified),3.38% (inactive)
16,COc1ccc(CCN(C)CCc2ccc(OC)c(OC)c2)cc1OC,6.15% (inactive)
17,CC(=O)/C(C)=N/O,-7.84% (inactive)
18,COc1ccc(CCn2nnnc2C2(c3ccc(C)cc3)CC2)cc1,-2.39% (inactive)
19,NC(N)=N[C@@H](CCC(=O)O)C(=O)O,-15.7% (inactive)
20,CCCCS(=N)(=O)CC[C@H](N)C(=O)O (stereo partly specified),-13.9% (inactive)
21,N[C@@H](Cc1ccc(O)c(I)c1)C(=O)O,0.154% (inactive)
